Experimental data from PMC7862700, “An all-to-all approach to the identification of sequence-specific readers for epigenetic DNA modifications on cytosine”.

Assays:
Assay in all cases: DAPPL (digital affinity profiling via proximity ligation, sequencing); 10 mM Tris-HCl pH 7.5, 50 mM NaCl, 1 mM DTT, 4% glycerol, room temperature, 30 min; GST-TFs on glutathione beads, 16-mer random dsDNA library, 0.1% formaldehyde crosslink after washing; high values mean tight binding
Settings in all cases: protein: recombinant; tags: N-terminal GST; dsDNA, one strand shown
FLI1 = target: T1, FLI1 (Homo sapiens, UniProt Q01543 1-452)
T1 sequence: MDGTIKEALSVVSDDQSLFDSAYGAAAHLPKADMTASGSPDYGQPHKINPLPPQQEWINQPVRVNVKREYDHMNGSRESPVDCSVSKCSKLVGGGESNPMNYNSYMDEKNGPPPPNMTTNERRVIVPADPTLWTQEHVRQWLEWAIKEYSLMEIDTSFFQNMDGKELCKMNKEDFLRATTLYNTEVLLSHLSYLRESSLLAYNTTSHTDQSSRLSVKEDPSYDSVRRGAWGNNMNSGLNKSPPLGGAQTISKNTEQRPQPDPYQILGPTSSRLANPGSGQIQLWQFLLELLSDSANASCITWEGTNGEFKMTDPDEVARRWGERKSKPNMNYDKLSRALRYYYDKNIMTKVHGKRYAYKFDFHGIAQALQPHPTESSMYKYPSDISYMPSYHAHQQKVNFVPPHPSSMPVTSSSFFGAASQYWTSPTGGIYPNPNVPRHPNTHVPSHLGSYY
Outline: (§1)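 Yeast served to express human transcription factors as GST fusions, which were then captured on glutathione beads and labelled with DNA barcodes. Pooled with a tag-only sample, they were incubated with 200 nmole of a 16-mer random double-stranded DNA library for 30 min at room temperature in Tris/NaCl/DTT/glycerol buffer, washed, crosslinked with 0.1% formaldehyde, ligated by proximity, amplified by PCR and sequenced. Dividing each hexamer's read frequency for a factor by its frequency for the tag-only sample gives the binding signal.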

ELK1 = target: T2, ELK1 (Homo sapiens, UniProt P19419 1-428)
T2 sequence: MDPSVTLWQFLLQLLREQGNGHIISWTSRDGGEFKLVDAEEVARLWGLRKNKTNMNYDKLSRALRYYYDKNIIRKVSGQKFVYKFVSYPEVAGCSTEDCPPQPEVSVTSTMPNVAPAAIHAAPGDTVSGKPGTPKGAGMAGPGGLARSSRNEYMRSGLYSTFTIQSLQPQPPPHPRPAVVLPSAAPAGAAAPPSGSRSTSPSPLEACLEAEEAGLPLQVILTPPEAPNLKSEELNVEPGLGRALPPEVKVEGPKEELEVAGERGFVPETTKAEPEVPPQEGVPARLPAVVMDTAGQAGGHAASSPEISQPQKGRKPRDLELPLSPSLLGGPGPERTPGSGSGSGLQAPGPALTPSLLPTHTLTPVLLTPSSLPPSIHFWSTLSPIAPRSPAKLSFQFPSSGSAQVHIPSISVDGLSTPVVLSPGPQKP
Outline: as §1

GABPA = target: T3, GABPA (Homo sapiens, UniProt Q06546 1-454)
T3 sequence: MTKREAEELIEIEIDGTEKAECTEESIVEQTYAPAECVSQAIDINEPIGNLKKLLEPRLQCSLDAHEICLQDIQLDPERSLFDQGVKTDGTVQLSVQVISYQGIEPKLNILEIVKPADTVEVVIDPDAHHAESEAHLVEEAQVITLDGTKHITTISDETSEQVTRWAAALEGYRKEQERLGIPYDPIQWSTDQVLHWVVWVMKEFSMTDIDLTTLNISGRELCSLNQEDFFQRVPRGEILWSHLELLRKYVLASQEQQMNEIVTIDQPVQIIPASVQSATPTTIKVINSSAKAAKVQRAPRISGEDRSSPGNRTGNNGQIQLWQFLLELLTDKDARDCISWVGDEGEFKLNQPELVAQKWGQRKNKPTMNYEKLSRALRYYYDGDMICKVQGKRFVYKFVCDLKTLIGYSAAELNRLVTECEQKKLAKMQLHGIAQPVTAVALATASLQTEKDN
Outline: as §1

ELF1 = ELF1 (Homo sapiens, UniProt P32519 1-619)
Chain of ELF1 (P32519 whole entry): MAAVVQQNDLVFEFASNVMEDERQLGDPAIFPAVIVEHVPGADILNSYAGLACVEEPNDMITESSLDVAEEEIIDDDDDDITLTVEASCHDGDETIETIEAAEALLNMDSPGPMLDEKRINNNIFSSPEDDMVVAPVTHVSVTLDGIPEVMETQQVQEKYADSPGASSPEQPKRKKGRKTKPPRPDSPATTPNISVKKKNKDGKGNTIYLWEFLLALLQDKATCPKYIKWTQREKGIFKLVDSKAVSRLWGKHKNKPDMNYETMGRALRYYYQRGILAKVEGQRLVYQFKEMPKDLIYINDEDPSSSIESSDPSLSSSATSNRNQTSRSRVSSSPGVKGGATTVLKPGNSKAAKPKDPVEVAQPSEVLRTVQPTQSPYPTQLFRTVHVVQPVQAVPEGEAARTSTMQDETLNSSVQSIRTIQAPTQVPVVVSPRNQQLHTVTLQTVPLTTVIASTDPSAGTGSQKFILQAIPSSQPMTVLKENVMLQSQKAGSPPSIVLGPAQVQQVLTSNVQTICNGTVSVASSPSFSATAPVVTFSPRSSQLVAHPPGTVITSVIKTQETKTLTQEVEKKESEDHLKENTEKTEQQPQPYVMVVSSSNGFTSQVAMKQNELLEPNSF
Outline: as §1

EHF = target: T4, EHF (Homo sapiens, UniProt Q9NZC4 1-300)
T4 sequence: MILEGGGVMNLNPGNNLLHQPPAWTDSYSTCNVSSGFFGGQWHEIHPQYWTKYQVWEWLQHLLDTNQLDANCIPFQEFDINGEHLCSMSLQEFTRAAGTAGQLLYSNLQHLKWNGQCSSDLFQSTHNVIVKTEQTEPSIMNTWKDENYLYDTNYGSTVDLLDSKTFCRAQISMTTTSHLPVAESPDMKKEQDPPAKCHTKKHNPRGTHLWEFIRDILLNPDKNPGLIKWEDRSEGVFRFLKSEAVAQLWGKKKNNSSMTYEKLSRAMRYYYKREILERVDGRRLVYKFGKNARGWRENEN
Outline: as §1

SPIB = SPIB (Homo sapiens, UniProt Q01892 1-262)
Chain of SPIB (Q01892 whole entry): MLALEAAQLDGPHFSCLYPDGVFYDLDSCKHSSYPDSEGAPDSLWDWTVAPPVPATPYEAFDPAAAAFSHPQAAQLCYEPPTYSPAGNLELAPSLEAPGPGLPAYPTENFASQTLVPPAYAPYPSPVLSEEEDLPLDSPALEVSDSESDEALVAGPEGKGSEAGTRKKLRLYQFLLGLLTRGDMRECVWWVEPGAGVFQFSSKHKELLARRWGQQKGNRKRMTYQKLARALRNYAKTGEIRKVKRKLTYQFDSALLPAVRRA
Outline: as §1

ELK3 = target: T5, ELK3 (Homo sapiens, UniProt P41970 1-407)
T5 sequence: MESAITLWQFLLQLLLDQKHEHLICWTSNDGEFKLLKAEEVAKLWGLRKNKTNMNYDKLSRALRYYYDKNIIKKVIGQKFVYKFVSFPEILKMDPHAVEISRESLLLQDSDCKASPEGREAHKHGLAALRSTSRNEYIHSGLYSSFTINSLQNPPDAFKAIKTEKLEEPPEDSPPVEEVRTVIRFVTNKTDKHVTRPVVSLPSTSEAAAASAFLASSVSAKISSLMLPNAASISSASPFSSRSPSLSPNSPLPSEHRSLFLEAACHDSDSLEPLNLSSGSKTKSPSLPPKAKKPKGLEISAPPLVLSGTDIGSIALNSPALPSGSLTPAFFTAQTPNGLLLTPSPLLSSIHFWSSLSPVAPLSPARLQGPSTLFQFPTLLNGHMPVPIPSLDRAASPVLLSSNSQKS
Outline: as §1

ELK4 = target: T6, ELK4 (Homo sapiens, UniProt P28324-2 1-405)
T6 sequence: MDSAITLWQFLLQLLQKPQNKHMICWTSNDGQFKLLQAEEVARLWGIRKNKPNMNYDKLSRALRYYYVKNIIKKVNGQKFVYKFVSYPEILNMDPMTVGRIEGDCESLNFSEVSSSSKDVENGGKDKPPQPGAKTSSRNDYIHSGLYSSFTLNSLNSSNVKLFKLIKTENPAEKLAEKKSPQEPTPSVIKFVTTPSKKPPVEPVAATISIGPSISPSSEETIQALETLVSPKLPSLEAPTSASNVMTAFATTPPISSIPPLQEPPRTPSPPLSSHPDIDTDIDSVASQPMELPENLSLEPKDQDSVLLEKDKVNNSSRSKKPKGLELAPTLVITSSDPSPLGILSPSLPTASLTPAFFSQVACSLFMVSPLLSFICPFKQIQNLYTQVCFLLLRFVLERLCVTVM
Outline: as §1

ETV2 = target: T7, ETV2 (Homo sapiens, UniProt O00321 1-342)
T7 sequence: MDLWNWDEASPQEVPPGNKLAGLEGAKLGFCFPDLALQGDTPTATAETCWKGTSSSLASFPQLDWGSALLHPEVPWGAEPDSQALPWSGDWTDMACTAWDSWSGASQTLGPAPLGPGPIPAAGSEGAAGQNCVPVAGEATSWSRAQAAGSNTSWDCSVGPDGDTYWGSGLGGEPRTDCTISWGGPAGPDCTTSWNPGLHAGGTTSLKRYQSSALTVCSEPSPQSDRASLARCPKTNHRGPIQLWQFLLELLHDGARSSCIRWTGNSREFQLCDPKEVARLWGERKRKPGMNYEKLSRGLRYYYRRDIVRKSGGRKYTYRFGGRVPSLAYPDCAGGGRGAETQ
Outline: as §1

ERF = target: T8, ERF (Homo sapiens, UniProt P50548 1-548)
T8 sequence: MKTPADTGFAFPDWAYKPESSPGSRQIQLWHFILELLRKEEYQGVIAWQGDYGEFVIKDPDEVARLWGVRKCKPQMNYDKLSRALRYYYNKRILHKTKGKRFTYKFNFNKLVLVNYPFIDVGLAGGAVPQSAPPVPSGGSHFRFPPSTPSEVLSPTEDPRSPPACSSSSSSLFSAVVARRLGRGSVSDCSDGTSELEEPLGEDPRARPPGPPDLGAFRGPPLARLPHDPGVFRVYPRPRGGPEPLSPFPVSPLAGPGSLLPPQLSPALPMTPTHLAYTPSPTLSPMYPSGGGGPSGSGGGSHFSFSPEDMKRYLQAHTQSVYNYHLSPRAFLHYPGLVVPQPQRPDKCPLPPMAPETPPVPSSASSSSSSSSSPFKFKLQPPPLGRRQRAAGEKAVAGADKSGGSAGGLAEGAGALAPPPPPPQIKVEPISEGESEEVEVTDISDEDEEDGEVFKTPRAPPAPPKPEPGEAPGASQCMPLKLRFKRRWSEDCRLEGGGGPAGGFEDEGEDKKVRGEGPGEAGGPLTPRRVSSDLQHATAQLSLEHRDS
Outline: as §1

ETV3L = target: T9, ETV3L (Homo sapiens, UniProt Q6ZN32 1-361)
T9 sequence: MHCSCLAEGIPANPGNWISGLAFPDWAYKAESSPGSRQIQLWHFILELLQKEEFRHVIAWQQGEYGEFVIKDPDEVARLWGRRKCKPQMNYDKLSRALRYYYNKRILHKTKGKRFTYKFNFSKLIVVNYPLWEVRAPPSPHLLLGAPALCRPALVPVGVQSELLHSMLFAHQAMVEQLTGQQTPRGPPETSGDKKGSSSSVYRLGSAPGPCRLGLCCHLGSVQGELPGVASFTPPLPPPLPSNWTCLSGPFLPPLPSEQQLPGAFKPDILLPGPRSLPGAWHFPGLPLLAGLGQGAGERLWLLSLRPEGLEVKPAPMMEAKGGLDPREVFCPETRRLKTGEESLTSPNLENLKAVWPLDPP
Outline: as §1

ETV7 = target: T10, ETV7 (Homo sapiens, UniProt Q9Y603 1-341)
T10 sequence: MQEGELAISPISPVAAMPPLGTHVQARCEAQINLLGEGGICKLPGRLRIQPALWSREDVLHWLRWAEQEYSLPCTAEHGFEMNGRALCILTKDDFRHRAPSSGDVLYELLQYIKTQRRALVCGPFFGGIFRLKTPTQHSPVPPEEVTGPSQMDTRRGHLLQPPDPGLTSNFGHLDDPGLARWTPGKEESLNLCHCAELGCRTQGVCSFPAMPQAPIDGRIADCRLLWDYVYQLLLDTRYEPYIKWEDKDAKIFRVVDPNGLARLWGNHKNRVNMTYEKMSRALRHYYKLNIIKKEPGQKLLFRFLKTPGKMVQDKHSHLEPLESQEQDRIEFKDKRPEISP
Outline: as §1

ETV6 = ETV6 (Homo sapiens, UniProt P41212 1-452)
Chain of ETV6 (P41212 whole entry): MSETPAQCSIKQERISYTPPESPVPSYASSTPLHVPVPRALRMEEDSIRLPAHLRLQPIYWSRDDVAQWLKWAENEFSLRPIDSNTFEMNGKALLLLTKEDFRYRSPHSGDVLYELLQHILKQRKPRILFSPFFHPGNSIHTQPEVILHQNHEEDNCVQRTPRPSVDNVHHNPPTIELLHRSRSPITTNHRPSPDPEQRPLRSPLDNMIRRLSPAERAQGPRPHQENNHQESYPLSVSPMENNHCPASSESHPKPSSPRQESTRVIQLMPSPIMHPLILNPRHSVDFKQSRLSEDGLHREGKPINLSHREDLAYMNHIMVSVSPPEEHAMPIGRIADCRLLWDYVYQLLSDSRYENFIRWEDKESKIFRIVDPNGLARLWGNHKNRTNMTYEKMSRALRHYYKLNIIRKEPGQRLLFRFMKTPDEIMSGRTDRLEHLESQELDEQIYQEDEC
Outline: as §1

**Q.** With GATTAA as the sequence, how does the binding signal (FLI1) read?
**A.** 1.01 fold enrichment (6-mer frequency, TF over GST control)

**Q.** And the binding signal (ELK1)?
**A.** 1.04 fold enrichment (6-mer frequency, TF over GST control)

**Q.** And the binding signal (GABPA)?
**A.** 1.04 fold enrichment (6-mer frequency, TF over GST control)

**Q.** What about the binding signal (ELF1) of the same sequence?
**A.** 1.02 fold enrichment (6-mer frequency, TF over GST control)

**Q.** And the binding signal (EHF)?
**A.** 1.01 fold enrichment (6-mer frequency, TF over GST control)

**Q.** What about the binding signal (SPIB) of the same sequence?
**A.** 1.02 fold enrichment (6-mer frequency, TF over GST control)

**Q.** And the binding signal (ELK3)?
**A.** 1.13 fold enrichment (6-mer frequency, TF over GST control)

**Q.** And the binding signal (ELK4)?
**A.** 1.06 fold enrichment (6-mer frequency, TF over GST control)

**Q.** What about the binding signal (ETV2) of the same sequence?
**A.** 1.11 fold enrichment (6-mer frequency, TF over GST control)

**Q.** And the binding signal (ERF)?
**A.** 1.04 fold enrichment (6-mer frequency, TF over GST control)

**Q.** And the binding signal (ETV3L)?
**A.** 1.1 fold enrichment (6-mer frequency, TF over GST control)

**Q.** What about the binding signal (ETV7) of the same sequence?
**A.** 1.01 fold enrichment (6-mer frequency, TF over GST control)

**Q.** What about the binding signal (ETV6) of the same sequence?
**A.** 1.12 fold enrichment (6-mer frequency, TF over GST control)
